Values without a mark were called inactive. Calls follow the shape of the dose curve; as a rule, active = well fitted inhibition curve with a large enough effect; inconclusive = small, poorly fitted or top-dose-only effect; inactive = no such curve, though single readings can be large or run the other way. Inconclusive results are not listed.

The first assay can be described thus: qHTS assay for measurement of the activity of small molecule inhibitors on Zika virus induced Caspase-3 activity in human iPSC derived neural progenitor cells (hNPCs) (AID 1224857). Also: % of control where 0% means no effect; nearly all actives have a fitted effect of over 65% in size. Conditions: hNPCs ZIKV-induced caspase-3/7, Caspase-Glo luminescence, 6 h; series mostly up to 45.7 µM; activity change, negative = inhibition: at the top concentration. The essentials:
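Values are percent inhibition of virus-induced caspase-3/7 signal, scaled between uninfected cells and ZIKV-infected cells. Infection used 2 FFU/cell for 6 h after 1 h compound exposure.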
For `Nc1c(I)cc(I)c(C(=O)N(CCC(=O)O)c2ccccc2)c1I`, the “activity change, negative = inhibition” value was 8.49%.

As for `CCN(CC)C(=O)C1CN2CCc3cc(OC)c(OC)cc3C2CC1OC(C)=O` (centres undefined), the “activity change, negative = inhibition” value was 15.7%.

Regarding `CC(CC1c2ccccc2CCc2ccccc21)CN(C)C` (centres undefined), the “activity change, negative = inhibition” value was -4.36%.

For the molecule `COCCc1ccc(OCC2CO2)cc1` (centres undefined), the “activity change, negative = inhibition” value was -14.3%.

In the case of `CC(C)=CCC/C(C)=C/CC/C(C)=C/C(=O)OCC(=O)[C@@]1(O)CC[C@H]2[C@@H]3CCC4=CC(=O)C=C[C@]4(C)[C@H]3[C@@H](O)C[C@@]21C`, the “activity change, negative = inhibition” value was 14.7%.

On to `O=C(CCOCCOCCOCCOCCC(=O)Nc1c(I)cc(I)c(C(=O)O)c1I)Nc1c(I)cc(I)c(C(=O)O)c1I`, for which the “activity change, negative = inhibition” value is 18.2%.

On to `CCN(CC)CCN`, for which the “activity change, negative = inhibition” value was -8.8%.

Regarding `C/C=C(/C(=C/C)c1ccc(OC(C)=O)cc1)c1ccc(OC(C)=O)cc1`, the “activity change, negative = inhibition” value was 35.8%.

Take `O=C1CC2(CCCC2)CC(=O)N1`: the “activity change, negative = inhibition” value was 7.15%.

With `CN1Cc2cc(C(=O)N3CCC(C4CCNCC4)CC3)ccc2N[C@@H](CC(=O)O)C1=O`, the “activity change, negative = inhibition” value is 6.48%.

`O=C1Nc2cc(Cl)ccc2Oc2ccccc21`: the “activity change, negative = inhibition” value is 6.13%.

For `CCCCCOc1ccccc1/C(=C\SC)n1ccnc1`, the “activity change, negative = inhibition” value was 8.37%.

As to `Cc1[nH]cnc1-c1ccc(Cl)cc1`, the “activity change, negative = inhibition” value was -1.01%.

As for `CC(=O)OC[C@H]1O[C@@H](OC(C)=O)[C@H](OC(C)=O)[C@@H]1OC(C)=O`, the “activity change, negative = inhibition” value is 15.2%.

Consider `Cc1ccc2c(Cl)cc(Cl)c(O)c2n1`, for which the “activity change, negative = inhibition” value was -2.97%.

In the case of `COc1cc(/C=C/C(N)=O)cc(OC)c1OC`, the “activity change, negative = inhibition” value was 19.7%.

Take `CC(=O)c1cc2ccccc2s1`: the “activity change, negative = inhibition” value was 4.63%.

For `Cc1nc2n(c(=O)c1CCN1CCC(C(=O)c3ccc(F)cc3)CC1)CCS2`, the “activity change, negative = inhibition” value was 2.64%.

For `CC(C)(C)c1ccc(C(=O)CCCCl)cc1`, the “activity change, negative = inhibition” value is -2.04%.

Turning to `CCOC(=O)N1CCC(Nc2ccc(Cl)cc2N)CC1`, the “activity change, negative = inhibition” value is -13%.

With `O=C(O)Cn1c(=O)n(Cc2ccc(Br)cc2F)c(=O)c2ccc(Cl)cc21`, the “activity change, negative = inhibition” value was 9.18%.

With `CC1(C)OC(=O)Nc2ccc(Br)cc21`, the “activity change, negative = inhibition” value is 14.1%.

`CCOc1c(N2CCOCC2)cnn(C)c1=O`: the “activity change, negative = inhibition” value was -4.63%.

With `Oc1cccc2[nH]ccc12`, the “activity change, negative = inhibition” value was 14.1%.

As for `CC(C)(Oc1ccc(Cl)cc1)C(=O)OCCCOC(=O)C(C)(C)Oc1ccc(Cl)cc1`, the “activity change, negative = inhibition” value was 28.9%.

Turning to `CCN(CC)CC(=O)Nc1c(C)cccc1C(=O)OC`, the “activity change, negative = inhibition” value was 37.9%.

Take `CCN(CC)CC(=O)OCC(=O)[C@@]1(O)CC[C@H]2[C@@H]3CCC4=CC(=O)CC[C@]4(C)[C@H]3[C@@H](O)C[C@@]21C`: the “activity change, negative = inhibition” value was -6.38%.

Turning to `CC(C)OP(=O)(CP(=O)(OC(C)C)OC(C)C)OC(C)C`, the “activity change, negative = inhibition” value was -5.42%.

With `CO[C@@H]1[C@@H](O[C@@H]2O[C@H](C)[C@@H](O[C@H]3C[C@@](C)(O)[C@@H](O)[C@H](C)O3)[C@H](N(C)C)[C@H]2O)[C@@H](CC=O)C[C@@H](C)[C@@H](O[C@@H]2CC[C@H](N(C)C)[C@@H](C)O2)/C=C/C=C/C[C@@H](C)OC(=O)C[C@H]1OC(C)=O`, the “activity change, negative = inhibition” value is 19%.

As to `CC(C)C(=O)Nc1cccc(C(F)(F)F)c1`, the “activity change, negative = inhibition” value was -4.41%.

`c1ccc2c(c1)CCc1ccccc1N2`: the “activity change, negative = inhibition” value is 4.93%.

For the molecule `CCCCCN(CCCOC)C(=O)C(CCC(=O)O)NC(=O)c1ccc(Cl)c(Cl)c1` (centres undefined), the “activity change, negative = inhibition” value is -6.93%.

For the molecule `O=C1c2ccccc2CCc2ccccc21`, the “activity change, negative = inhibition” value is -1.84%.

As for `CC(C)(C)NCC(O)COc1ccccc1OCC1CCCO1` (centres undefined), the “activity change, negative = inhibition” value is 12%.

`N#Cc1cc(NC(=O)C(=O)O)c(Cl)c(NC(=O)C(=O)O)c1`: the “activity change, negative = inhibition” value is 9.61%.

On to `COc1cc2c(cc1OC)C(=O)CC2`, for which the “activity change, negative = inhibition” value is -5.42%.

For the molecule `O=C(OCC(O)CO)c1ccccc1Nc1ccnc2c(C(F)(F)F)cccc12` (centres undefined), the “activity change, negative = inhibition” value was -9.86%.

A further assay can be described thus: qHTS assay for measurement of the activity of small molecule inhibitors on Zika virus induced Caspase-3 activity in human astrocytoma cells (AID 1224859).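 Also: plate controls were ZIKV-infected untreated cells for no effect and uninfected cells for full effect.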 Conditions: SNB-19 ZIKV-induced caspase-3/7, luminescence, 6 h; series mostly up to 45.7 µM; activity change, negative = inhibition: at the top concentration. The essentials:
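Compound added 1 h pre-infection; ZIKV 2 FFU/cell on SNB-19 cells, 6 h, 37 C/5% CO2. Caspase-Glo 3/7 luminescence; values as % inhibition of ZIKV-induced caspase activity.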
As to `Nc1c(I)cc(I)c(C(=O)N(CCC(=O)O)c2ccccc2)c1I`, the “activity change, negative = inhibition” value was 2.92%.

On to `CCN(CC)C(=O)C1CN2CCc3cc(OC)c(OC)cc3C2CC1OC(C)=O` (centres undefined), for which the “activity change, negative = inhibition” value is -10.9%.

Turning to `CC(CC1c2ccccc2CCc2ccccc21)CN(C)C` (centres undefined), the “activity change, negative = inhibition” value was 4.4%.

On to `COCCc1ccc(OCC2CO2)cc1` (centres undefined), for which the “activity change, negative = inhibition” value is -2.35%.

On to `CC(C)=CCC/C(C)=C/CC/C(C)=C/C(=O)OCC(=O)[C@@]1(O)CC[C@H]2[C@@H]3CCC4=CC(=O)C=C[C@]4(C)[C@H]3[C@@H](O)C[C@@]21C`, for which the “activity change, negative = inhibition” value is -1.56%.

Consider `O=C(CCOCCOCCOCCOCCC(=O)Nc1c(I)cc(I)c(C(=O)O)c1I)Nc1c(I)cc(I)c(C(=O)O)c1I`, for which the “activity change, negative = inhibition” value is 3.23%.

In the case of `CCN(CC)CCN`, the “activity change, negative = inhibition” value is -8.17%.

On to `C/C=C(/C(=C/C)c1ccc(OC(C)=O)cc1)c1ccc(OC(C)=O)cc1`, for which the “activity change, negative = inhibition” value is -4.88%.

Turning to `O=C1CC2(CCCC2)CC(=O)N1`, the “activity change, negative = inhibition” value is -7.85%.

With `CN1Cc2cc(C(=O)N3CCC(C4CCNCC4)CC3)ccc2N[C@@H](CC(=O)O)C1=O`, the “activity change, negative = inhibition” value was 14.6%.

In the case of `O=C1Nc2cc(Cl)ccc2Oc2ccccc21`, the “activity change, negative = inhibition” value was 8.28%.

For `CCCCCOc1ccccc1/C(=C\SC)n1ccnc1`, the “activity change, negative = inhibition” value is 30.9%.

For the molecule `Cc1[nH]cnc1-c1ccc(Cl)cc1`, the “activity change, negative = inhibition” value was 3.43%.

On to `CC(=O)OC[C@H]1O[C@@H](OC(C)=O)[C@H](OC(C)=O)[C@@H]1OC(C)=O`, for which the “activity change, negative = inhibition” value is 15.3%.

With `Cc1ccc2c(Cl)cc(Cl)c(O)c2n1`, the “activity change, negative = inhibition” value is -0.595%.

Turning to `COc1cc(/C=C/C(N)=O)cc(OC)c1OC`, the “activity change, negative = inhibition” value is 5.33%.

For the molecule `CC(=O)c1cc2ccccc2s1`, the “activity change, negative = inhibition” value was 13.2%.

As for `Cc1nc2n(c(=O)c1CCN1CCC(C(=O)c3ccc(F)cc3)CC1)CCS2`, the “activity change, negative = inhibition” value was 16.1%.

In the case of `CC(C)(C)c1ccc(C(=O)CCCCl)cc1`, the “activity change, negative = inhibition” value was -6.99%.

For the molecule `CCOC(=O)N1CCC(Nc2ccc(Cl)cc2N)CC1`, the “activity change, negative = inhibition” value is -6.12%.

For `O=C(O)Cn1c(=O)n(Cc2ccc(Br)cc2F)c(=O)c2ccc(Cl)cc21`, the “activity change, negative = inhibition” value is 9.17%.

For `CC1(C)OC(=O)Nc2ccc(Br)cc21`, the “activity change, negative = inhibition” value is 2.22%.

As to `CCOc1c(N2CCOCC2)cnn(C)c1=O`, the “activity change, negative = inhibition” value is 3.53%.

As for `Oc1cccc2[nH]ccc12`, the “activity change, negative = inhibition” value was 13.6%.

As for `CC(C)(Oc1ccc(Cl)cc1)C(=O)OCCCOC(=O)C(C)(C)Oc1ccc(Cl)cc1`, the “activity change, negative = inhibition” value is -25.5%.

In the case of `CCN(CC)CC(=O)Nc1c(C)cccc1C(=O)OC`, the “activity change, negative = inhibition” value is -5.06%.

Take `CCN(CC)CC(=O)OCC(=O)[C@@]1(O)CC[C@H]2[C@@H]3CCC4=CC(=O)CC[C@]4(C)[C@H]3[C@@H](O)C[C@@]21C`: the “activity change, negative = inhibition” value is 8.42%.

For the molecule `CC(C)OP(=O)(CP(=O)(OC(C)C)OC(C)C)OC(C)C`, the “activity change, negative = inhibition” value is 2.53%.

`CO[C@@H]1[C@@H](O[C@@H]2O[C@H](C)[C@@H](O[C@H]3C[C@@](C)(O)[C@@H](O)[C@H](C)O3)[C@H](N(C)C)[C@H]2O)[C@@H](CC=O)C[C@@H](C)[C@@H](O[C@@H]2CC[C@H](N(C)C)[C@@H](C)O2)/C=C/C=C/C[C@@H](C)OC(=O)C[C@H]1OC(C)=O`: the “activity change, negative = inhibition” value is 10.2%.

As to `CC(C)C(=O)Nc1cccc(C(F)(F)F)c1`, the “activity change, negative = inhibition” value was 24.7%.

Take `c1ccc2c(c1)CCc1ccccc1N2`: the “activity change, negative = inhibition” value is 61.1%.

As to `CCCCCN(CCCOC)C(=O)C(CCC(=O)O)NC(=O)c1ccc(Cl)c(Cl)c1` (centres undefined), the “activity change, negative = inhibition” value was 2.34%.

On to `O=C1c2ccccc2CCc2ccccc21`, for which the “activity change, negative = inhibition” value is -31.9%.

Take `CC(C)(C)NCC(O)COc1ccccc1OCC1CCCO1` (centres undefined): the “activity change, negative = inhibition” value is -9.32%.

On to `N#Cc1cc(NC(=O)C(=O)O)c(Cl)c(NC(=O)C(=O)O)c1`, for which the “activity change, negative = inhibition” value is -4.78%.

Take `COc1cc2c(cc1OC)C(=O)CC2`: the “activity change, negative = inhibition” value was 7.16%.

Turning to `O=C(OCC(O)CO)c1ccccc1Nc1ccnc2c(C(F)(F)F)cccc12` (centres undefined), the “activity change, negative = inhibition” value was 2.23%.
